Test results: PubChem BioAssay AID1159580 (chemical genetic matrix, 2015)
Several values for one entry are separate records, joined by “and”; a condition that tells them apart may be missing. Equal values may be shown once. The campaign covered roughly 5,500 compounds. About 2,000 (36%) were called active. About 18% were inconclusive and are not listed. Rule as the data show it: active = normalized growth mostly below about 0.91 (no sharp cut-off); inconclusive = no clear call, values can overlap the other calls; inactive = mostly above about 0.92. Some of the results follow.

Experiment: chemical genetic growth profiling, strain panel (AID 1159580);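 also: tested at 20 µM; growth read once vehicle control cultures reached saturation at 30 °C; 1 = growth at the plate median or of vehicle wells; lower values mean less growth of the strain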
Conditions: S. cerevisiae deletion strains, growth OD

Measured: normalized growth

O=C(O)c1nc2cc(Cl)c(Cl)cc2[nH]c1=O
inactive: locus YAL013W, strain DEP1, active compounds read low 1.02 | locus YAL021C, strain ccr4, active compounds read low 0.995 | locus YAL026C, strain drs2, active compounds read low 1.03 | locus YAL030W, strain snc1, active compounds read low 1.01 | locus YBL061C, strain skt5, active compounds read low 1.01 | locus YBR009C, strain hhf1, active compounds read low 1.04 | locus YBR021W, strain FUR4, active compounds read low 1.02 | locus YBR023C, strain chs3, active compounds read low 1.03 | locus YBR171W, strain sec66, active compounds read low 1.04 | locus YBR229C, strain ROT2, active compounds read low 1.01 | locus YBR231C, strain swc5, active compounds read low 1.02 | locus YBR279W, strain paf1, active compounds read low 1.01 | locus YCL011C, strain gbp2, active compounds read low 1.02 | locus YCL016C, strain dcc1, active compounds read low 1.01 | locus YCL029C, strain bik1, active compounds read low 0.99 | locus YCL061C, strain MRC1, active compounds read low 1.03 | locus YCL069W, strain vba3, active compounds read low 1.01 | locus YCR088W, strain abp1, active compounds read low 1.01 | locus YDL005C, strain med2, active compounds read low 1.02 | locus YDL035C, strain GPR1, active compounds read low 1.01 | locus YDL040C, strain nat1, active compounds read low 0.995 | locus YDL074C, strain BRE1, active compounds read low 1.03 | locus YDL101C, strain DUN1, active compounds read low 1.02 | locus YDL134C, strain PPH21, active compounds read low 1 | locus YDL185W, strain tfp1, active compounds read low 0.956 | locus YDL192W, strain arf1, active compounds read low 0.993 | locus YDR001C, strain nth1, active compounds read low 1.01 | locus YDR069C, strain doa4, active compounds read low 1.04 | locus YDR101C, strain arx1, active compounds read low 1.01 | locus YDR137W, strain rgp1, active compounds read low 0.974 | locus YDR150W, strain NUM1, active compounds read low 0.978 | locus YDR159W, strain sac3, active compounds read low 1.01 | locus YDR162C, strain NBP2, active compounds read low 1.03 | locus YDR195W, strain ref2 1.04 | locus YDR297W, strain sur2, active compounds read low 1.01 | locus YDR318W, strain mcm21, active compounds read low 0.994 | locus YDR334W, strain swr1, active compounds read low 1.02 | locus YDR335W, strain msn5, active compounds read low 1.02 | locus YDR388W, active compounds read low 1.01 | locus YDR392W, strain spt3, active compounds read low 0.968 | locus YDR502C, strain sam2, active compounds read low 1.01 | locus YEL003W, strain gim4, active compounds read low 1.03 | locus YEL037C, strain rad23, active compounds read low 1.02 | locus YEL061C, strain CIN8 (second series), active compounds read low 1.02 | locus YEL061C, strain CIN8, active compounds read low 0.998 | locus YER015W, strain faa2, active compounds read low 1.01 | locus YER016W, strain bim1, active compounds read low 1.01 | locus YER110C, active compounds read low 0.992 | locus YER111C, strain swi4, active compounds read low 1.03 | locus YER155C, strain BEM2 (second series), active compounds read low 1.03 | locus YER155C, strain BEM2, active compounds read low 0.996 | locus YER167W, strain BCK2, active compounds read low 1 | locus YFR010W, strain ubp6, active compounds read low 1.03 | locus YGL078C, strain dbp3, active compounds read low 0.992 | locus YGL086W, strain mad1, active compounds read low 0.979 | locus YGL167C, strain pmr1, active compounds read low 1.01 | locus YGL173C, strain kem1, active compounds read low 1.02 | locus YGL227W, strain vid30, active compounds read low 1.02 | locus YGL240W, strain doc1, active compounds read low 1.03 | locus YGL248W, strain PDE1, active compounds read low 1.01 | locus YGL253W, strain hxk2, active compounds read low 1.03 | locus YGR078C, strain PAC10, active compounds read low 1.03 | locus YGR135W, strain pre9, active compounds read low 1.02 | locus YGR229C, strain SMI1, active compounds read low 1.07 | locus YGR252W, strain gcn5, active compounds read low 1 | locus YHR013C, strain ard1, active compounds read low 0.994 | locus YHR027C, strain rpn1, active compounds read low 1.02 | locus YHR030C, strain SLT2, active compounds read low 0.995 and 0.994 | locus YHR079C, strain IRE1 (second series), active compounds read low 0.997 | locus YHR079C, strain IRE1, active compounds read low 0.999 | locus YHR094C, strain hxt1, active compounds read low 0.983 | locus YHR129C, strain ARP1, active compounds read low 1.01 | locus YHR142W, strain chs7, active compounds read low 0.984 | locus YHR200W, strain rpn10, active compounds read low 0.99 | locus YIL066C, strain RNR3, active compounds read low 1 | locus YIL073C, strain SPO22, active compounds read low 0.946 | locus YIR030C, strain dcg1, active compounds read low 0.992 | locus YJL092W, strain hpr5, active compounds read low 1.02 | locus YJL095W, strain BCK1 (second series), active compounds read low 1 | locus YJL095W, strain BCK1, active compounds read low 1.05 and 0.986 | locus YJL115W, strain asf1, active compounds read low 1.02 | locus YJL129C, strain trk1, active compounds read low 1.01 | locus YJL134W, strain LCB3, active compounds read low 0.994 | locus YJL154C, strain vps35, active compounds read low 1 | locus YJL164C, strain tpk1, active compounds read low 0.999 | locus YJL166W, strain qcr8, active compounds read low 1.02 | locus YJL168C, strain set2, active compounds read low 1.01 | locus YJL187C, strain SWE1 (second series), active compounds read low 1.01 | locus YJL187C, strain SWE1, active compounds read low 1.02 | locus YJR043C, strain POL32, active compounds read low 1.02 | locus YJR066W, strain TOR1, active compounds read low 0.985
